Experiment [1] is described as follows: CCTE_Shafer_MEA_dev_active_electrodes_number: CCTE's Neural Network Formation Assay for Number of Active Electrodes, Shafer Lab (AID 2284040; active = hit-call score of the fitted dose curve at least 0.9, where 1 is the maximum;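 as to AC50: potency for loss of active electrodes versus DMSO so lower counts are hits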). The essentials: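 Rat cortical primary cultures, 1.5 x 10^5 cells/well, PEI-coated MEA, laminin drop. Continuous exposure DIV 0–12; full media/compound change DIV 5, 9. Readout: electrodes with mean firing ≥5 spikes/min; AUC across days; loss vs DMSO.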

Experiment [2] is described as follows: CCTE_Shafer_MEA_dev_burst_rate: CCTE's Neural Network Formation Assay for Burst Rate, Shafer Lab (AID 2284042).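 As to AC50: potency for loss of burst rate below DMSO control.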 An outline of the steps:
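Rat primary cortical cultures on PEI/laminin MEA; compound from plating, re-dosed at DIV 5, 9 media change. Single-electrode bursts/recording length, well mean of active electrodes; AUC over DIV 5–12 recordings; loss-of-signal vs DMSO.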

A short description of experiment [3]: CCTE_Shafer_MEA_dev_bursting_electrodes_number: CCTE's Neural Network Formation Assay for Number of Bursting Electrodes, Shafer Lab (AID 2284043; active = hit-call score of the fitted dose curve at least 0.9, where 1 is the maximum;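 as to AC50: potency is for loss of bursting electrodes relative to DMSO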). The essentials:
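Primary rat cortical neurons plated on 16-electrode MEA wells, exposed from day 0 with compound renewed at DIV 5 and 9. Electrodes bursting ≥1 burst per 2 min counted on days 5, 7, 9 and 12; trapezoidal AUC across days, fitted for loss versus DMSO.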

Experiment [4] in a line: CCTE_Shafer_MEA_dev_per_burst_interspike_interval: CCTE's Neural Network Formation Assay for Burst Interspike Interval, Shafer Lab (AID 2284044).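 Also: mean spike spacing inside bursts as AUC over recordings on days 5 7 9 12.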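 As to AC50: potency for a decrease of within-burst interspike interval below DMSO level.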 An outline of the steps: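 Spontaneous activity of maturing rat cortical networks is recorded on DIV 5, 7, 9 and 12 under chronic compound exposure beginning at plating. Endpoint: burst interspike interval well-mean, collapsed into trapezoidal AUC and fitted in the negative direction relative to DMSO.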

Experiment [5] in a line: CCTE_Shafer_MEA_dev_burst_duration_mean: CCTE's Neural Network Formation Assay for Mean Burst Duration, Shafer Lab (AID 2284045).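 As to AC50: curve fitted for loss meaning shorter burst duration than DMSO.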 An outline of the steps:
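Primary rat cortical neurons on 48-well 16-electrode MEA plates, exposed from day 0 with renewal at DIV 5 and 9; spontaneous activity recorded on days 5, 7, 9, 12. Well-mean burst duration across bursting electrodes, collapsed as trapezoidal AUC; DMSO baseline.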

The nature of experiment [6]: CCTE_Shafer_MEA_dev_interburst_interval_mean: CCTE's Neural Network Formation Assay for Mean Interburst Interval, Shafer Lab (AID 2284046).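 Also: well-mean interburst interval of bursting electrodes as AUC over four recording days; curve fitted for decrease in interburst interval relative to DMSO.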 An outline of the steps: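 Rat cortical neurons, 1.5 x 10^5 cells/well, 48-well MEA; compound from day 0 through DIV 12, media and treatment renewed DIV 5/9. Recordings DIV 5, 7, 9, 12; well-mean interburst interval → trapezoidal AUC, loss direction vs DMSO.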

The nature of experiment [7]: CCTE_Shafer_MEA_dev_inter_network_spike_interval_mean: CCTE's Neural Network Formation Assay for Mean Inter-network Spike Interval, Shafer Lab (AID 2284047). The essentials: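 Primary rat cortical neurons on PEI-coated 48-well MEAs (16 electrodes/well) were exposed from plating day 0 to DIV 12, with dosing renewed at DIV 5 and 9. Recordings at DIV 5, 7, 9, 12 were collapsed by trapezoidal AUC, loss-of-signal fit vs DMSO.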

In experiment [8] the target is Estrogen receptor (Homo sapiens) (UniProt P03372). Nature of the experiment: CCTE_Deisenroth_AIME_384WELL_LUC_Inactive: CCTE's 384-well Estrogen Receptor Transactivation Assay without AIME metabolic competence (ERTA luciferase; metabolism negative), Deisenroth Lab (AID 2284038; active = hit-call score of the fitted dose curve at least 0.9, where 1 is the maximum;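 also: hits raise estrogen receptor luciferase signal so potencies reflect agonists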). An outline of the steps: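 Chemicals (10-point series, 0.002 - 200 uM) were incubated 2 hours with alginate-water microsphere lids lacking S9, then the conditioned medium was transferred to VM7Luc4E2 breast cells for 24 hour. Luciferase induction was read by bioluminescence, fitted upward relative to 17beta-estradiol.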
Estrogen receptor (Homo sapiens), sequence (P03372 whole entry, looked up): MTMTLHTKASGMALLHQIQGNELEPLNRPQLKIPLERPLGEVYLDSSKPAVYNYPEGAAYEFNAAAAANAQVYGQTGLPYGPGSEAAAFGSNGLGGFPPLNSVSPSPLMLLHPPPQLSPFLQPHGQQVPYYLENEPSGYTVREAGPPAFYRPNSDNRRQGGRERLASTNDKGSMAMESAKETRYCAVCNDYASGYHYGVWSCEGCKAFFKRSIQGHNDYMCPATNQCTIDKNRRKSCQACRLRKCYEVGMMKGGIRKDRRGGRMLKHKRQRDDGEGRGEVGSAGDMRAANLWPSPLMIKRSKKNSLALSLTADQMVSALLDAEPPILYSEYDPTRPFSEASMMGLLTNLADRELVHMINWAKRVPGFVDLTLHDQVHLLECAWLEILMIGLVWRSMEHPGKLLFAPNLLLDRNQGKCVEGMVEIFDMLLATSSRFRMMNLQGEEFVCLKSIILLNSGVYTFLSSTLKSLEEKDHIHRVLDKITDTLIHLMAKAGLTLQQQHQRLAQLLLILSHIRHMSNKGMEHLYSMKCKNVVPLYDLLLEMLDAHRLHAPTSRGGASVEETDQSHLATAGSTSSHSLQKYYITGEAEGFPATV

Experiment [9] can be described thus: CCTE_Deisenroth_AIME_384WELL_CTox_Inactive: Cytotoxicity Assessment (CTOX) in CCTE's 384-well Estrogen Receptor Transactivation Assay without AIME metabolic competence (metabolism negative), Deisenroth Lab (AID 2284039; active = hit-call score of the fitted dose curve at least 0.9, where 1 is the maximum;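 also: cell viability via live-cell protease substrate cleaved to fluorescent probe; cells exposed 24 h to medium preincubated 2 h with alginate-water beads without S9; loss of fluorescence signal means loss of viability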). An outline of the steps:
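VM7Luc4E2 human breast cells received conditioned medium from a 2 h incubation of chemical with alginate-water microspheres (no S9), then were exposed 24 h. Viability was read as protease-substrate cleavage to a fluorescent probe; loss of signal was fitted bidirectionally over 0.002–200 uM.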

Experiment [10] addresses Estrogen receptor (Homo sapiens) (UniProt P03372). Description: CCTE_Deisenroth_AIME_384WELL_LUC_Shift: CCTE's 384-well Estrogen Receptor Transactivation Assay with AIME metabolic competence data shift (ERTA luciferase; difference in metabolism positive and negative), Deisenroth Lab (AID 2284041).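 Also: shift is response with S9 minus without S9 so positive means metabolism raised ER signal.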 The essentials:
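Chemicals (0.002–200 uM, 10 points) pre-incubated 2 h with alginate-encapsulated induced male Sprague Dawley rat liver S9 or S9-free, then medium applied 24 h to VM7Luc4E2 cells; luciferase. Endpoint is per-concentration difference, S9-positive minus negative.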

Results filed as inconclusive are left out. Calls of active or inactive are those of the source. The calls were made as follows, unless noted: active = hit-call score of the fitted dose curve at least 0.9, where 1 is the maximum; inactive = score below 0.9.

Consider `CNC(=O)CSP(=O)(OC)OC`, for which the outcome in experiment [1], in experiment [2], in experiment [3], in [4], in [5] and in [6] was inactive. For the same molecule, the call in experiment [7] was inactive.

As to `N#CCC#N`, the outcome in experiment [8], in [9] and in experiment [10] was inactive.

For the molecule `C=CC(F)(C(F)(F)F)C(F)(F)C(F)(F)F` (stereo not drawn), the molecule was classed as inactive in experiment [2], in experiment [3], in experiment [4], in experiment [5], in experiment [6] and in experiment [7].

For the molecule `CNC(=O)O/N=C/C(C)(C)S(C)(=O)=O`, the result in experiment [8], in experiment [9] and in experiment [10] was inactive.

For `CN(C)C(=S)S`, the result in experiment [9] was inactive.

Consider `Cc1cc(Cl)ccc1OC(C)C(=O)O` (stereo not drawn), for which the result in experiment [8] and in experiment [10] was inactive.

Take `CC(=Cc1ccccc1)[N+](=O)[O-]`: the result in experiment [10] was inactive.

On to `NC(=O)c1ccc(N)nc1`, for which the AC50 in experiment [1] was 6.3 µM (active); in [2], 8.62 µM (active); in [3], 5.44 µM (active); in experiment [4] it was 8.19 µM (active); in experiment [5] it was 8.66 µM (active); in experiment [6], 3.16 µM (active). Besides, in experiment [7], the molecule was called inactive.

Consider `CC(=O)C(F)(F)C(F)(F)F`, for which the molecule was classed as inactive in experiment [2], in experiment [3], in [4], in experiment [5], in experiment [6] and in experiment [7].

Consider `C=CCOC(F)(C(F)(F)F)C(F)(F)F`, for which the outcome in experiment [1], in experiment [2], in experiment [3], in experiment [4], in [5] and in experiment [6] was inactive. The outcome in experiment [7] was inactive.

Consider `CC(F)(F)CC(F)(F)F`, for which the call in experiment [2], in [4], in experiment [5], in [6] and in experiment [7] was inactive.

On to `Cc1ccccc1OP(=O)(Oc1ccccc1C)Oc1ccccc1C`, for which the AC50 in experiment [1] was 20.2 µM (active); in [3], 15 µM (active); in [6] it was 15 µM (active). Besides, the molecule was called inactive in experiment [2], in experiment [4], in experiment [5] and in experiment [7].

Regarding `O=S(=O)(F)C(F)(F)C(F)(F)C(F)(F)C(F)(F)F`, the molecule was called inactive in [1], in [2], in experiment [3], in [4], in [5] and in [6]. In addition, the molecule was classed as inactive in experiment [7].

For the molecule `CCCCCCCCCCCCc1cccc(S(=O)(=O)O)c1`, the molecule was called inactive in [9].

By AC50 is commonly meant the concentration giving half of the maximal activity seen.

The values are drawn from PubChem BioAssay (EPA / NIEHS).
